High-throughput results: PubChem, National Center for Advancing Translational Sciences (NCATS)
BAZ2B inh: qHTS Assay for Inhibitors of BAZ2B. Bromodomain adjacent to zinc finger domain protein 2B (Homo sapiens), Q9UIF8. AlphaScreen BAZ2B-H3K14Ac peptide displacement. Potency, µM (top dose mostly 114 µM), for the others: at the highest dose activity change, negative = inhibition, usual class: inhibitors. 360,000 compounds, 4.4% hits; further: on the % scale 0 is the no-effect control and ±100 the full control effect; nearly all actives have a fitted effect of over 60% in size
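Protein-peptide AlphaScreen: BAZ2B 50 nM, b-H3K14Ac 50 nM, 1x PBS pH 7.4 + 0.01% Tween-20. Preincubation 30 min RT; cpd 30 min RT (top 110 uM); beads 20 min RT, light-protected.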
JMJD2A Tudor inh: qHTS Assay for Inhibitors of JMJD2A-Tudor Domain; AID 504339, 2011; AlphaScreen JMJD2A-Tudor / H3K4me3 peptide binding; Potency, µM (titrated, usually from 114 µM), without a hit: at the top dose activity change, negative = inhibition, most hits filed as inhibitors; Lysine-specific demethylase 4A (Homo sapiens), O75164; 390,000 compounds, 4.4% hits; further: on the % scale 0 is the no-effect control and ±100 the full control effect; nearly all actives have a fitted effect of over 50% in size
Sfp inh: qHTS Assay for Inhibitors of Bacillus subtilis Sfp phosphopantetheinyl transferase (PPTase) | Potency, µM, without a hit: largest response in the series, negative = inhibition, most hits filed as inhibitors | 4'-phosphopantetheinyl transferase ffp (Bacillus subtilis), Q9F4F7 | Biochemical Sfp PPTase activity, qHTS | 310,000 compounds, 3.5% hits;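 further: the enzyme is Sfp with the accession as filed and its product quenches rhodamine fluorescence; 0% = enzyme reaction without inhibitor and -100% = no enzyme wells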
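Compounds were incubated with enzyme (final 15 nM) for 15 min at room temperature before substrate addition started the reaction. Fluorescence at 525 nm excitation, 598 nm emission was recorded immediately and after 30 minutes.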
G9a block: qHTS Assay for Inhibitors of Histone Lysine Methyltransferase G9a | Histone-lysine N-methyltransferase EHMT2 (Homo sapiens), Q96KQ7 | G9a H3K9 monomethylation, AlphaScreen, 2 h | Potency, µM (top dose mostly 102 µM), for inactives: at the highest dose activity, negative = inhibition, most hits filed as inhibitors | 350,000 compounds, 8.8% hits | AID 504332, 2011; further: on the % scale 0 is the no-effect control and ±100 the full control effect; nearly all actives have a fitted effect of over 75% in size
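AlphaScreen detection with an anti-monomethyl H3K9 antibody quantified product after a 2 h room-temperature reaction containing 500 nM biotinylated H3K9 peptide, 20 µM SAM and 20 nM enzyme, which had been preincubated 15 min with compound.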
L3MBTL1 block: qHTS Assay for the Inhibitors of L3MBTL1; Lethal(3)malignant brain tumor-like protein 1 (Homo sapiens), Q9Y468; AlphaScreen L3MBTL1–H3K9me1 peptide binding; Potency, µM (series often up to 57.1 µM), inactives show top-dose activity, negative = inhibition, most hits filed as inhibitors; 230,000 compounds, 0.66% hits; AID 485360, 2010; further: on the % scale 0 is the no-effect control and ±100 the full control effect; nearly all actives have a fitted effect of over 60% in size
Target sequence (Q9Y468 whole entry, looked up): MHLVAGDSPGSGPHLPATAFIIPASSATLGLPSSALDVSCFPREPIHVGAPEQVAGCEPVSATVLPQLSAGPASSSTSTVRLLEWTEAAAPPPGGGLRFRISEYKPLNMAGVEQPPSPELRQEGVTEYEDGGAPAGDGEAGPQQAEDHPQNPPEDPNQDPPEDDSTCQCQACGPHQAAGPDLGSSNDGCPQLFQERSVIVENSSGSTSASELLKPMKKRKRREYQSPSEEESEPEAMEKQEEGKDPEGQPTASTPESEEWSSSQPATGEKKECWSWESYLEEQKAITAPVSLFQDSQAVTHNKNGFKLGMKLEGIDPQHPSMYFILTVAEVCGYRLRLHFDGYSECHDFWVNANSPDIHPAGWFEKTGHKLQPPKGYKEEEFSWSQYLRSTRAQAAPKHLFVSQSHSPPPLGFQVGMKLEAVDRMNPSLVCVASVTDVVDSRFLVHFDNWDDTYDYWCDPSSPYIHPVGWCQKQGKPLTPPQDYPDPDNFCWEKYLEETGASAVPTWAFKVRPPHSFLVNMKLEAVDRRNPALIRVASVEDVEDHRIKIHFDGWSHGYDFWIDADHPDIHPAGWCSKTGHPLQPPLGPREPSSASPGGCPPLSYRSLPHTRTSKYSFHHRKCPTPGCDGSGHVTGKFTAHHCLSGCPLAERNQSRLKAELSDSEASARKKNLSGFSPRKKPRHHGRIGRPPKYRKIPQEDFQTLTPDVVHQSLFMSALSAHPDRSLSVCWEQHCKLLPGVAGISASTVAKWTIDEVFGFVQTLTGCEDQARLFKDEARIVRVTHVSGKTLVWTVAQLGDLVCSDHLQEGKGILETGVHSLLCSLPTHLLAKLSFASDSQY
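Read-out is AlphaScreen signal from streptavidin donor and nickel chelate acceptor beads (10 ug/mL final each) bridging L3MBTL1 (50 nM) and biotinylated K9-monomethylated H3(1-15) peptide (75 nM), after 30 min compound exposure at room temperature.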
HP1b binding inh: HTS for Inhibitors of HP1-beta Chromodomain Interactions with Methylated Histone Tails; 390,000 compounds, 0.56% hits; Potency, µM (highest dose often 114 µM), without a hit: top-dose activity change, negative = inhibition, usual class: inhibitors; AlphaScreen HP1-beta / biotin-H3K9me3 peptide binding; further: nearly all actives have a fitted effect of over 70% in size
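HP1-beta protein (50 nM final) preincubated 30 min at room temperature with biotinylated H3(1-18)K9me3 peptide (50 nM) in PBS pH 7.4, 0.01% Tween-20, then compound added for 30 min. AlphaScreen streptavidin donor/nickel chelate acceptor beads (10 ug/mL final), 30 min dark, luminescence read.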
Starred values were filed as active, the others as inactive; ? = inconclusive; . = no result shown; [ ] = remark or other dose. Sampled rows, rich in hits. Any-hit rate of the full collection: about 12%. The call rests on the fitted dose curve; in most records, active means well fitted curve in the direction sought with a large enough effect; inconclusive means small, poorly fitted or top-dose-only effect, or another doubt; inactive means no such curve, though single readings can be large; an effect the other way counts as inactive or inconclusive. Potency means the concentration at half of the fitted maximal effect.

SMILES	BAZ2B inh	JMJD2A Tudor inh	Sfp inh	G9a block	L3MBTL1 block	HP1b binding inh
O=C(CSc1ccnc(=O)[nH]1)NCc1ccc(F)cc1	-4%	-8%	.	13%[59 µM]	.	15%
Nc1ccc2cc3ccccc3cc2c1	.	?	.	.	.	-2%
Cc1ccccc1CN1CCCN(CC(=O)Nc2ccc(F)cc2)S1(=O)=O	-9%	-16%	.	-2%[59 µM]	.	37%
C#CCOCCOCCOCCNc1nc(N2CCN(C(=O)[C@H](CCC(=O)O)n3cc([C@@H](N)CCCCN)nn3)CC2)nc(N2CCN(C(=O)[C@H](CCC(=O)O)n3cc([C@@H](N)CCCCN)nn3)CC2)n1	.	56µM*	.	.	?	-9%
COc1ccc2ccccc2c1CN1CCSCC1	56µM*	45µM*	?	.	-2%	?
COc1cc(OC)cc(C(=O)Nc2cccc(N3CCCC3)c2)c1	-38%	50µM*	-6%	3.5µM*	-27%	-17%
CC(C)n1nnnc1SCC(=O)Nc1ccccc1N1CCOCC1	7%	-14%	-8%	-12%	6%	11%
COc1ccc2[nH]c3c(=O)n(Cc4ccc(C(=O)NCC5CCCO5)cc4)c(=S)[nH]c3c2c1 (stereo not given)	?	10µM*	-3%	1.3µM*	-2%	16%
C/C(=N/NC(=O)c1ccc(Br)o1)c1cccc(NC(=O)c2ccc(C)o2)c1	-36%	50µM*	8%	24%[59 µM]	-8%	-10%
O=C(Nc1cccc(OCC(=O)N2CCOCC2)c1)c1ccc(C(F)(F)F)cc1	3%	-2%	24%	20%	.	-13%
C=CCOC(=O)N[C@H](/C(C(=O)OC)=C(\C)NCc1ccccc1)c1ccc2c(c1)OCO2	.	.	-9%	.	.	.
CCn1c(C)c(C)c2cc(C(=O)NCCCN3CCCCCC3)ccc21	56µM*	56µM*	?	?	.	-19%
CC(=O)/C(C[N+]1(C)CCCCC1)=N\O	?	35µM*	4%	?	11%	-32%
C=C1CCN(C(CC(C)C)C(=O)NCc2ccc(Cl)cc2)S(=O)(=O)c2ccccc21 (stereo not given)	.	-11%	9%	.	.	41%
CCn1c(-c2csc(-c3ccc(Cl)cc3)n2)n[nH]c1=S	6%	-3%	9%	?	.	50%
COc1cc(OC)cc(C(=O)Nc2ccc(-c3nc4ccccc4o3)cc2)c1	-1%	3%[57.1 µM]	8.9µM*	-9%	-10%	26%
CCCS(=O)(=O)NCc1cn2c(C)csc2n1	9%	-20%	-7%	56µM*	-13%	36%
O=C(CCc1ccccc1)N=C1SC2CS(=O)(=O)CC2N1Cc1ccc(F)cc1 (stereo not given)	-20%	-6%	15%	-23%	.	20%
COc1cccc(CNS(=O)(=O)c2ccc(S(=O)(=O)N3CCCC3)cc2)c1	?	1%	10µM*	.	0%	41%
Cc1ccc(NCc2ccc(O)c3ncccc23)cc1C	13%	?	8%	18%	-19%	11%
CCCn1c(-c2ccc(F)cc2)nc2c(NCCN3CCOCC3)nc(C)nc21	.	.	4%	.	.	.
CSc1nc2ccc(NC(=O)C3=NNC(=O)CC3)cc2s1	-11%	-22%	9%	3%	-11%	28%
C/C=C/c1ccc2oc(-c3ccc(O)cc3)c(C)c2c1	.	.	16%	.	.	.
COc1ccc(C)cc1-n1nnnc1SC/C(O)=C(\C#N)c1nc2ccccc2[nH]1	-1%	6%[57.1 µM]	-4%	?	-3%[11.4 µM]	31%
Cc1ccc2nc(-c3c[nH]c4ccccc34)c(Nc3ccc(F)cc3)n2c1	-34%	?	.	?	.	-8%
SMILES	BAZ2B inh	JMJD2A Tudor inh	Sfp inh	G9a block	L3MBTL1 block	HP1b binding inh
CCOC(=O)CN1C(=O)c2cccnc2Oc2ccccc21	5%	8%	.	6%[59 µM]	.	35%
O=C(OCC#CCSc1nnc(-c2ccccc2)o1)c1ccc(F)cc1	.	79%	.	.	.	.
Cc1cc(C)c(C)c(OCCn2ccnc2)c1	-39%	-25%	-7%	?	-12%	41%
Cc1cc(N(CCO)CCO)ccc1C(c1ccc(N(CCO)CCO)cc1C)c1ccccc1Cl	45µM*	28µM*	?	7.9µM*	-24%	?
COc1ccc(S(=O)(=O)N2CCN(Cc3nc4ccc(C)cc4o3)CC2)cc1	-16%	-11%	.	13%[59 µM]	.	15%
CC1CC(C)(C)CC2(C1)NC(=O)N(CC(=O)N1CCN(Cc3ccc(C#N)cc3)CC1)C2=O (stereo not given)	-7%	-12%	.	50µM*	0%	-6%
CCc1nnc(NC(=O)CN2C(=O)/C(=C/c3cc(OC)c(OC)c(OC)c3)SC2=S)s1	-27%	-20%	50µM*	7%[59 µM]	-8%	11%
CCCC(=O)Nc1cc(C(=O)O)ccc1Sc1ccc(C)cc1	1%	-12%	-10%	45µM*	.	34%
COc1ccc(C(=O)c2ccsc2N)cc1	?	-34%	1%	?	.	-1%[57 µM]
CCOC(=O)N1CCN(C(=O)CSc2ccccc2)CC1	2%	10%	-10%	-18%[59 µM]	-2%	44%
Cn1c2ccccc2c2cnn(CC(=O)Nc3ccccc3F)c(=O)c21	?	-17%	.	?	.	21%
O=C(Nc1ccccc1OCc1cc(=O)n2ccccc2n1)c1ccccc1F	11%	8%	.	-5%[59 µM]	.	32%[57 µM]
COc1ccccc1NC(=S)NNC(=O)c1ccncc1	-11%	-20%	24%	?	4%	34%
O=C(CSc1ncn[nH]1)c1ccco1	0%	-5%[11.4 µM]	?	5.6µM*	-10%	?
COC(=O)c1ccc(C(=O)Nc2ccc(N)cc2N)cc1	?	-26%	-29%	45µM*	-21%	-1%
CCCCN1C(=O)/C(=C2\SC(N3CCCCC3)=NC2=O)c2ccccc21	-84%	56µM*	45µM*	16µM*	?	16µM*
CC(=O)N1CCc2cc(S(=O)(=O)Nc3cccc(C(F)(F)F)c3)ccc21	3%	89µM*	7%	6%	.	9%
O=C(Nc1cccc(Cl)c1)NC1CCN(C2CCCCC2)C1 (stereo not given)	2%	-2%	?	-5%[0.501 µM]	-3%[2.29 µM]	47%
CCc1ccc(C(C)NC(=O)c2ncn[nH]2)cc1 (stereo not given)	50µM*	-19%[57.1 µM]	-1%	-8%[59 µM]	?	57%
